CBX7 AlphaScr – CBX7 inhibition, primary AlphaScreen | O95931 | normalised signal (fraction of DMSO) (test concentration not listed) | 1.1% of 66,000 active | AlphaScreen His6-CBX7 / biotin-H3K27me3 peptide binding; active compounds read low | AID 1224903; in the data active = normalised signal below about 0.5
Target sequence (O95931 whole entry, looked up): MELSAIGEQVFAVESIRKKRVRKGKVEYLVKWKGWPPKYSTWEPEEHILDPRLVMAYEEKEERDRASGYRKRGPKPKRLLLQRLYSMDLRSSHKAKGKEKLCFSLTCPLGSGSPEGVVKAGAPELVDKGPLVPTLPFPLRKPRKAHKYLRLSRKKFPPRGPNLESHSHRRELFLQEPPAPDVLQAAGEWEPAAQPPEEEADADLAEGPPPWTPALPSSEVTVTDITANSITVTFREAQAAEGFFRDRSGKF
* hit, by the source's call. The full list was thinned out, with hits kept by preference.

SMILES	CBX7 AlphaScr
Cc1ccc(-c2nnc(Nc3ccc(O)cc3)c3ccccc23)cc1S(=O)(=O)NC(C)(C)C	0.67
COc1ccc(-c2noc(CCC(=O)NCCCN3CCOCC3)n2)cc1	1.1
COc1ccc(CCNc2oc(COc3cccc(C)c3)nc2C#N)cc1OC	0.46*
Cc1sc2ncn(CC(=O)N3CC(C)CC(C)C3)c(=O)c2c1S(=O)(=O)N1CC(C)CC(C)C1 (stereo not drawn)	1
CCn1c2c(c3cc(C4CCCCC4)ccc31)CCCC2O (stereo not drawn)	0.47*
COc1ccc(-n2cnc3cc(NCc4ccc(OC)c(OC)c4)ccc32)cc1	0.96
COc1ccc(CNC(=O)c2cc(-c3ccc(Cl)c(Cl)c3)on2)cc1	1.1
COc1ccc(-c2cc(C(F)(F)F)n3nc(C(=O)NCc4ccccc4)c(Cl)c3n2)cc1OC	1
Cc1ccc(OCC(O)Cn2cnc3cc(C)c(C)cc32)cc1 (stereo not drawn)	0.072*
CC1CCCN(CCCNC(=O)c2ccc3c(c2)N(Cc2c(F)cccc2Cl)C(=O)CS3)C1 (stereo not drawn)	1
CC1=Nc2cc(C(=O)NCCC3=CCCCC3)ccc2Sc2ccccc21	0.99
CCN1C(=O)c2ccccc2S(=O)c2ccc(C(=O)NCCOC)cc21 (stereo not drawn)	1
CC(C)(C)c1ccc(C(=O)Nc2ccc(S(=O)(=O)N3CCCCCC3)cc2)cc1	1
CCCCNc1c2c(nc3ccc(Br)cc13)CC(C)(C)CC2=O	1.1
O=C(Cc1ccccc1)Nc1c2c(nc3ccccc13)CCC2	0.79
Clc1ccc2nc(-c3ccccn3)c(Nc3ccc4c(c3)OCCO4)n2c1	0.15*
O=C(NCc1ccc(F)cc1)c1ccc2nc(N3CCOCC3)sc2c1	1.1
Cc1ccc2c(c1)c(=O)c(S(=O)(=O)c1ccc(F)cc1)cn2CC(=O)Nc1ccc(Cl)cc1	0.9
Cc1ccc2c(c1)N(CC(=O)NCCc1ccc(Cl)cc1)C(=O)CO2	1
Cc1ccc(-c2noc(CN3CCC(C)CC3)n2)cc1	1.1
Cc1ccc(Cn2nnc3c(=O)n(Cc4cccc(F)c4)cnc32)cc1	1.1
Cc1ccc(-c2csc(N3CCN(Cc4ccc5c(c4)OCO5)CC3)n2)cc1	0.88
Cc1ccc(NCC(O)Cn2c3c(c4cc(C)ccc42)CCCC3)c(C)c1 (stereo not drawn)	0.47*
COc1ccccc1-c1nnc(NC(=O)c2ccc(S(=O)(=O)N(C)C)cc2)o1	0.036*
Cc1ccc(C)c(NCC(O)Cn2c3ccccc3c3ccccc32)c1 (stereo not drawn)	0.68
SMILES	CBX7 AlphaScr
Oc1cccc(-c2nc(-c3ccccc3)c(-c3ccccc3)[nH]2)c1	0.34*
Cc1ccccc1NC(=O)Cc1c(C(=O)O)[nH]c2ccccc12	1
Fc1ccc(Nc2nc(-c3ccc(Cl)cc3)cs2)cc1	0.82
Cc1ccc(OCCN2CCN(c3ncnc4scc(-c5ccccc5)c34)CC2)cc1	0.92
O=C1CN(C(=O)COc2ccccc2)C(c2ccccc2)c2cc(F)ccc2N1 (stereo not drawn)	1
Cn1c2ccccc2c2c(C(=O)NCCCN3CCOCC3)cn(C3CCCCC3)c(=O)c21	1.1
CCCCCCCCc1ccc(-c2ccc(-c3nc(-c4ccncc4)no3)cc2)cc1	1.2
CCc1nnc(NC(=O)c2ncn[nH]2)s1	0.38*
COc1cc(NS(=O)(=O)c2ccc(Nc3nc(-c4ccc(C)cc4)cs3)cc2)nc(OC)n1	0.99
COc1ccc(-c2nn(C)c3sc(C(=O)NCCC(C)C)cc23)cc1OC	0.86
Cc1ccc(-n2c(=O)cc(N3CCC(Cc4ccccc4)CC3)[nH]c2=O)cc1	1.1
COCCCNC(=O)CSc1nc(-c2ccc(F)cc2)[nH]c1-c1ccc(Cl)cc1	0.93
CCCCOc1ccc(C(=O)Nc2c3c(nn2-c2ccc(C)cc2)CSC3)cc1	0.8
CCOc1ccccc1NC(=O)CSc1nccn1-c1cccc(Cl)c1	0.29*
CCCCN(C)CCNS(=O)(=O)c1ccc2c(c1)CCN2C(C)=O	1.3
Cc1cc2cc(CCNC(=O)c3cc(Br)ccc3Cl)c(=O)[nH]c2cc1C	0.99
COc1cc(OC)c(NC2c3ccccc3C(=O)N2Cc2ccccc2)cc1Cl (stereo not drawn)	0.7
Cc1cc(Nc2ccc(C)c(Cl)c2)nc(NCc2ccccc2)n1	1
COc1ccc2c(c1)-c1nc(NC(=O)c3cccc(C)c3)sc1CC2	1
CN(C)CC(=O)Nc1c2c(nc3c1CCC3)CCCC2	0.23*
O=C(CSc1nnc(-c2ccco2)o1)c1cccc2ccccc12	1
COc1ccc(-c2nc(SCC(=O)NC3CCCC3)c(-c3ccc(C)cc3)[nH]2)cc1OC	0.99
Cc1c(NC(=O)c2ccccc2F)cccc1-c1nc2ccccc2s1	1.1
Cc1ccc(NC(=O)c2ccc(CNc3c(N4CCOCC4)c(=O)c3=O)cc2)cc1F	1.2
CCCN1CCN(CCCNC(=O)C2CCCN(c3nc4ccc(OCC)cc4s3)C2)CC1 (stereo not drawn)	1
SMILES	CBX7 AlphaScr
Cc1ccc(Oc2cc([N+](=O)[O-])cc3c2C(=O)Nc2ccccc2O3)cc1	0.58
N#Cc1nc(COc2ccc(Br)cc2)oc1N1CCCC1	0.47*
CC(NS(=O)(=O)c1ccc(F)cc1)C(c1cccs1)N1CCN(c2ccccc2)CC1 (stereo not drawn)	0.86
Fc1ccc(-c2[nH]c(-c3c[nH]c4ccccc34)nc2-c2ccccc2)cc1	0.42*
Clc1ccc2nc(-c3ccc(N4CCOCC4)cc3)c(Nc3ccc4c(c3)OCCO4)n2c1	1.1
O=C(Nc1ccc(O)c(-c2nc3ccccc3[nH]2)c1)C12CC3CC(CC(C3)C1)C2	0.99
COc1cc(/C=C/c2cc(C(F)(F)F)[nH]c(=O)n2)ccc1OCc1ccccc1F	1
O=C(NCCCN1CCOCC1)c1ccc2c(=O)n3c(nc2c1)CCCCC3	1.1
Cc1nc2cc(-c3cccc(F)c3)nn2c(C)c1CCC(=O)Nc1ccc(Cl)cc1	0.99
COc1ccc(NC(=O)c2c[nH]n3c(=O)cc(C4CCN(C(=O)OC(C)(C)C)CC4)nc23)cc1OC	0.89
CCCN(C(=O)Cn1nc(Cc2cccnc2)c2ccccc2c1=O)c1ccccc1F	0.98
COc1ccc(C(=O)Nc2nnc(-c3ccccc3)o2)cc1OC	0.61
COc1cccc(-c2nnc(NC(=O)c3ccc(S(=O)(=O)N(C)C)cc3)o2)c1	0.23*
Cc1ccccc1-c1noc(-c2cc(-c3ccncc3)nc3ccccc23)n1	0.75
Cc1ccccc1-c1nc(CS(=O)(=O)CC(=O)N2CCC(Cc3ccccc3)CC2)c(C)o1	0.49*
O=C(CN1C(=O)CSc2ccccc21)NCCN1CCOCC1	0.48*
COc1cccc(-n2c(Cc3cc(=O)[nH]c(=O)[nH]3)nnc2SCc2ccc(C)cc2)c1	0.91
C=CCc1ccccc1OCC(O)CN1CCN(c2ccccc2)CC1 (stereo not drawn)	0.76
COc1ccccc1-c1c(C)nn2c(NCc3ccc(C)cc3)cc(C)nc12	1
CCCN1CCN(CCCNC(=O)Cn2ncc3c2-c2ccccc2OC3)CC1	1.1
O=C1c2ccccc2C(=O)N1c1cccc(-c2csc(Nc3ccc4c(c3)OCO4)n2)c1	1.6
COc1ccc(OC)c(NC(=O)c2c(NCc3cccc(F)c3)sc3c2CCC3)c1	0.89
O=C(Nc1ccc2oc(-c3ccc(Cl)c(Cl)c3)nc2c1)c1cccc2ccccc12	0.99
COc1ccc(N2CCN(Cc3nc(-c4ccc(C)cc4)no3)CC2)cc1	0.32*

Compound activity (PubChem)
